The full ranking holds about 33,000 sequences; the median of “E-score (-0.5 to 0.5)” is about -0.035, and the highest 2% start at about 0.34. This is one part of a sample in which the highest values are shown more often than they occur.
Target: T1, Mot3 (UniProt P54785)
T1 sequence: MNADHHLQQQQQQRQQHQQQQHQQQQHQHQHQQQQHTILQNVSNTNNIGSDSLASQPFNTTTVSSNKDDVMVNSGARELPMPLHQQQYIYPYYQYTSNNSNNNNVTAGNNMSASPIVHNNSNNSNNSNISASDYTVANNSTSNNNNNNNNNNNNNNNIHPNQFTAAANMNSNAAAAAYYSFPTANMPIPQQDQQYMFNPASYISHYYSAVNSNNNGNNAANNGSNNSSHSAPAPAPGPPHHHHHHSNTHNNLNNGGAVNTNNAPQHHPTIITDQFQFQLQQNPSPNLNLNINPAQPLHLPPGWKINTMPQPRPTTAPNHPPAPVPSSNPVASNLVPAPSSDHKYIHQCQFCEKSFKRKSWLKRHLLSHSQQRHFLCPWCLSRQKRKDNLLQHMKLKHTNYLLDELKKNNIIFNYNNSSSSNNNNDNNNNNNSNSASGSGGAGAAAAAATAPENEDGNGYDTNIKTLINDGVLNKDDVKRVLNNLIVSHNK
Experiment: PBM E-score (8-mer binding enrichment) (E-score (-0.5 to 0.5)); higher = stronger / more preferred TF binding
Settings: protein concentration: 200 nM; construct: GST-full length
Procedure: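 Universal 'all 10-mer' protein binding microarrays (Agilent AMADID 015681) probed with GST-tagged S. cerevisiae TFs (full-length or DBD) made by in vitro transcription/translation (PURExpress), about 100-200 nM. Bound TF was detected with fluorescent anti-GST. Each ungapped 8-mer (which stands for itself and its reverse complement) is scored by the PBM enrichment score (E-score), a modified Wilcoxon-Mann-Whitney statistic from -0.5 to +0.5, computed with the Universal PBM Analysis Suite. Scale: above 0.35 generally sequence-specific binding.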

| Sequence | PBM E-score |
| --- | --- |
| CCCTTGCC | 0.0298 |
| AGTGTCAA | -0.0255 |
| CTAGGCTA | -0.18 |
| CGAACTAA | 0.031 |
| CTGGCACC | -0.232 |
| AATACATT | 0.235 |
| CATACGCG | 0.155 |
| AATCCATC | -0.21 |
| ATAGGCTC | 0.207 |
| AGTACCAA | 0.013 |
| GAGGCACA | 0.47 |
| TAATGTCA | 0.139 |
| CGAAGGTC | -0.313 |
| ACGCTTCC | -0.0948 |
| ATTCCTAA | 0.105 |
| AGGCGTTG | 0.185 |
| GGGCAACC | -0.175 |
| CGAGGCAC | 0.411 |
| GGTGCCCA | 0.293 |
| CTAGCAGC | -0.257 |
| GTCGGGAA | -0.104 |
| CAAAGGAA | 0.415 |
| CCGGCGAC | -0.266 |

| Sequence | PBM E-score |
| --- | --- |
| CTATGTAA | 0.41 |
| GTAACATA | 0.26 |
| CCTGTTAA | 0.297 |
| CAAAGGAG | -0.0795 |
| ATGCCCCC | -0.266 |
| AGCGTGCC | 0.343 |
| AGTGCGAT | -0.00843 |
| AAGCAATG | -0.0928 |
| AACACGAT | 0.349 |
| CACCAGGA | -0.104 |
| TAAACCTA | -0.01 |
| ATCATGTA | 0.392 |
| CGCGCCAA | -0.0132 |
| TGAGAGAA | -0.0743 |
| AAGTAGGA | 0.2 |
| AGAGAAAA | -0.0157 |
| CTAGTTTC | -0.178 |
| AAGGTAAC | 0.339 |
| CAGCGAGG | -0.276 |
| GTAGGATA | 0.185 |
| ATCAGGAC | -0.157 |
| ATTAGGCG | -0.0797 |
| CCCATGAG | -0.314 |

| Sequence | PBM E-score |
| --- | --- |
| AACAACAC | 0.349 |
| ACACGCGA | 0.292 |
| ACAGGCTC | 0.404 |
| GCCCTAGC | -0.184 |
| ACCGTGTC | 0.216 |
| GTGCGGTA | -0.0948 |
| CAGTTCCC | -0.174 |
| GCGTAATA | 0.308 |
| CGCAGCCC | -0.265 |
| ACGTAATC | 0.29 |
| CCTCTAGA | -0.0256 |
| GCGTTGGA | 0.0942 |
| ACTTGTAT | 0.173 |
| AGGCTGTC | -0.15 |
| ATAGGTAC | 0.406 |
| GAATCGGC | -0.269 |
| GTATTCCA | 0.0481 |
| CATCTGCA | -0.0636 |
| GGACAGCA | -0.224 |
| CAGGAGGG | -0.159 |
| GGCCGGAC | -0.187 |
| CCTTAACA | 0.315 |
| GAGGTACA | 0.192 |

| Sequence | PBM E-score |
| --- | --- |
| AGTGCCGA | -0.324 |
| ATGTATTC | 0.363 |
| AGGTAACT | 0.297 |
| CACCTTAA | 0.0232 |
| AGCCTCCA | -0.369 |
| CTTTGAAC | -0.158 |
| GACTTCCA | -0.126 |
| CTGCCTCC | -0.215 |
| ACTTTGCT | -0.0166 |
| ATGCTATG | 0.19 |
| CTTGTAAA | 0.378 |
| GGCGTAAA | 0.146 |
| ATTACTCA | 0.165 |
| TCAGGCCA | -0.0359 |
| AGGCATCA | 0.409 |
| GACCTGAA | -0.107 |
| GCTACTCA | -0.175 |
| CTGCAGGA | 0.291 |
| CTCGTGTA | 0.353 |
| TCGGTCCA | -0.0654 |
| ACACGCGG | 0.252 |
| ATTACACC | 0.299 |
| GCTTTACA | 0.325 |

| Sequence | PBM E-score |
| --- | --- |
| ACAGGCAA | 0.489 |
| AAATGTAA | 0.346 |
| AAACGTGA | 0.178 |
| AGGAAACC | 0.42 |
| CTACCTTA | 0.0561 |
| GCTGTTTA | -0.0345 |
| CAGTGTAC | 0.0758 |
| GGGTGTAA | 0.223 |
| GCAGCCTA | -0.0663 |
| CCGGGGTC | -0.135 |
| AGCAGGAA | 0.395 |
| ACATGTTG | 0.368 |
| ATCTACAG | 0.0501 |
| GCCGTGGA | -0.169 |
| CGACTTCC | -0.0315 |
| CGTGTCAA | 0.342 |
| AATTACAC | 0.402 |
| AGCACGTA | 0.136 |
| CGCGCTGC | -0.0871 |
| GCGTGTTA | 0.393 |
| CGGTACGC | -0.174 |

Source: the supplement of paper PMC3334620
